Source: ChEMBL document CHEMBL4513146, “CO-ADD screening of Karazin Kharkiv National University (Ukraine) compounds”
Results with a measured potency or affinity are listed apart.

Legend:
Staphylococcus aureus = settings: Concentration 32 ug.mL-1;; ASSAY_TEST Inhibition of Bacterial Growth; detection method Absorption (OD600); MEDIA CAMHB; plate type 384well; NBS; CORNING #3640; time 18 hr
Escherichia coli = settings: Concentration 32 ug.mL-1;; ASSAY_TEST Inhibition of Bacterial Growth; detection method Absorption (OD600); MEDIA CAMHB; plate type 384well; NBS; CORNING #3640; time 18 hr

SMILES	Inhibition (Staphylococcus aureus) [%]	Inhibition (Escherichia coli) [%]
COc1cccc(-n2ccn3c(SCC(=O)c4cccc(Cl)c4)nnc3c2=O)c1	-1.54	0.66
Cc1ccc(NC(=O)Cn2nc3c4cc(-c5ccc(C)c(C)c5)nn4ccn3c2=O)cc1C	0.99	-7.36
Cc1nnc2ccc(S(=O)(=O)N(Cc3ccccc3Cl)c3ccc(F)cc3)cn12	-4.74	-4.95
Cc1cc2nn(CC(=O)Nc3cc(F)cc(F)c3)c(=O)n2c(Nc2ccccc2C)n1	5.53	-3.12
COc1ccccc1-n1ccn2c(SCC(=O)NCc3ccc(Cl)cc3)nnc2c1=O	12.53	-3.51
CC(C)CCn1c(=O)c2sccc2n2c(=O)n(Cc3ccccc3Cl)nc12	8.43	1.09
Cc1cc(C)cc(Oc2nccn3c(=O)n(CC(=O)Nc4ccc(Cl)cc4F)nc23)c1	18.94	4.01
COc1ccc(NC(=O)c2ccc3nn(CC(=O)Nc4ccc(C(C)=O)cc4)c(=O)n3c2)cc1	15.44	-1.93
COc1cc(OC)c(NC(=O)Cn2nc3c4c5c(sc4ncn3c2=O)CC(C)CC5)cc1Cl (stereo not given)	7.09	1.97
CCOc1ccc(-n2ccn3c(=O)n(CC(=O)Nc4ccc(Br)cc4)nc3c2=O)cc1	-12.91	-1.87
COc1ccc(C)cc1NC(=O)Cn1nc2c(N3CCSCC3)nc3ccccc3n2c1=O	9.36	0.1
O=S(=O)(c1ccc2nncn2c1)N(Cc1cc(F)cc(F)c1)c1cc(F)cc(F)c1	-5.61	-4.65
COc1ccc(-c2cc3c4nn(CC(=O)Nc5ccccc5)c(=O)n4ccn3n2)cc1	3.97	7.52
COc1ccc(NC(=O)Cn2nc3nc(N4CCCCCC4)ccn3c2=O)cc1Cl	-1.58	-10.88
COc1ccc(NC(=O)Cn2nc3c(Sc4ccccc4)nc4ccccc4n3c2=O)cc1Cl	-0.59	-7.36
Cc1ccc(C)c(Cn2nc3c(=O)n(-c4ccc(C)c(C)c4)ccn3c2=O)c1	6.02	-6.59
COc1cccc(Oc2nccn3c(=O)n(CC(=O)NC4CCCCC4)nc23)c1	3.01	-4.58
O=C(Cn1nc2c(SC3CCCCC3)nccn2c1=O)Nc1ccc(Cl)cc1F	4.94	-2.75
Cc1ccc(Sc2nccn3c(=O)n(CC(=O)N4CCN(c5ccccc5)CC4)nc23)c(C)c1	-10.57	-12.78
CCC(Sc1nnc2c(=O)n(-c3ccc(C)c(C)c3)ccn12)C(=O)Nc1ccccc1C (stereo not given)	13.17	-4.12
C=Cc1ccc(CSc2nnc3c(=O)n(-c4cccc(OC)c4)ccn23)cc1	15.25	-3.1
CCCCc1ccc(NC(=O)Cn2nc3c(N4CCSCC4)nc4ccccc4n3c2=O)cc1	10.09	1.07
O=c1c2nn(Cc3ccccc3Cl)c(=O)n2ccn1-c1ccccc1	-1.67	-5.84
COc1ccc(OC)c(NC(=O)Cn2nc3c4c5c(sc4ncn3c2=O)CCCC5)c1	3.15	-1.54
Cc1ccc(-c2cc3c4nn(CC(=O)N5CCN(c6ccc(F)cc6)CC5)c(=O)n4ccn3n2)cc1C	6.16	1.43
Cc1cc2nn(CC(=O)Nc3ccc(F)cc3C)c(=O)n2c(Nc2ccc(F)cc2)n1	9.22	-3.34
Cc1c(Cl)cccc1-n1ccn2c(=O)n(Cc3c(F)cccc3Cl)nc2c1=O	-0.05	-8.85
CCc1nnc2c(S(=O)(=O)N(Cc3ccccc3F)c3ccc(F)cc3)cccn12	1.79	-1.76
Cc1cc(C)cc(N(Cc2cccc(F)c2)S(=O)(=O)c2cccn3c(C)nnc23)c1	2.22	-5.24
COc1ccc(C)cc1NC(=O)Cn1nc2c3cc(-c4ccc(C)c(C)c4)nn3ccn2c1=O	0.65	-4.8
